Bioassay records (PubChem BioAssay)
This is a sample that favours compounds with a hit; in the whole collection about 1.8% have one here.
MsrA inh: inhibits bovine methionine sulfoxide reductase A; hit rate 0.75% among 360,000; inhibition, % at 15.5 µM; purified bovine MsrA, absorbance read-out; AID 651718
MsrA act: bovine methionine sulfoxide reductase A activation; hit rate 0.3% among 360,000; activation, % at 10.6 µM; purified bovine MsrA, absorbance read-out; AID 602163; in the data active means activation above about 7.5%
NPR2 activator: GC-B (human) receptor activation; HEK293-GC-B cells, CNP EC30, cGMP TR-FRET; 0% at EC30 CNP, 100% saturating CNP; activation, % at 10 µM; hit rate 0.11% among 370,000;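 active means activation at 10 µM reaching about 35% in either raw or pattern-adjusted values, limit read from the data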
Target sequence (P20594 whole entry, looked up): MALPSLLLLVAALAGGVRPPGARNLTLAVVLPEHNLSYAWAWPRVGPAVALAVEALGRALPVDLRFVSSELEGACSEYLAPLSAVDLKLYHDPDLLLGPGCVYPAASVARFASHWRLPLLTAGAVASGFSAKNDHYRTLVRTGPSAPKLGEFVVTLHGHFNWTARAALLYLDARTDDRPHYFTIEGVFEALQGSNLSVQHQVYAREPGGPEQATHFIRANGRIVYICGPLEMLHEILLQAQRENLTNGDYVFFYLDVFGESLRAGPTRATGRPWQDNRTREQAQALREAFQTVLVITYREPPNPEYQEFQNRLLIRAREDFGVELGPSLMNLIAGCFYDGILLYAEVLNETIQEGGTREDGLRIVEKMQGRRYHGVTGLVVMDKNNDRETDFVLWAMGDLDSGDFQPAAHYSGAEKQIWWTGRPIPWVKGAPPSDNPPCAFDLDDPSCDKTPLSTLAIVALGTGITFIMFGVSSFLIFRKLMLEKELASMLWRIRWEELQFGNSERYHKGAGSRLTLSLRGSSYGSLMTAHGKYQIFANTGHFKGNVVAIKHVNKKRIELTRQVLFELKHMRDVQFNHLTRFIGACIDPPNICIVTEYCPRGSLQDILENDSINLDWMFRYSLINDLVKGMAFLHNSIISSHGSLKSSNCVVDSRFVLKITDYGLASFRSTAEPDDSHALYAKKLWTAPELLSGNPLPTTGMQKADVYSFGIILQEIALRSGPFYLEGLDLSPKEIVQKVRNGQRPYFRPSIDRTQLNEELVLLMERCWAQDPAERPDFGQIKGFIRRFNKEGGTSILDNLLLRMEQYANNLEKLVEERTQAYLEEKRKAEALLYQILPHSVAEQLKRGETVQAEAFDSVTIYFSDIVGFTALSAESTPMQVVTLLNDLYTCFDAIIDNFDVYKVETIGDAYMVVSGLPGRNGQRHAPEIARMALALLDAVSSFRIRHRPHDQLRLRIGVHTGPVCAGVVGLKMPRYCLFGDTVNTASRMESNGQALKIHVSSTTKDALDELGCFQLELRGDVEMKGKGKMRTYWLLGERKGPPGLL
GC-A act: GC-A (human) enzyme activation; P16066; AID 1671463; HEK293 GC-A cells, cGMP TR-FRET, EC30 ANP; 0% at EC30 ANP, 100% saturating ANP; activation, % at 10 µM; hit rate 0.14% among 370,000; in the data active means activation above about 40%
m5-HT2A agonist: agonists of mouse serotonin 5-HT2A receptor (HTR2A); P35363; CHO-K1 mHTR2A beta-arrestin complementation, luminescence; percent of 30 µM serotonin response; activation, % at 7.6 µM; AID 624169; hit rate 0.66% among 360,000;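 active means activation above a run cutoff, the mean activation of all tested compounds plus 3 SD, cut at about 14% in these data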
MsrA inh confirm: confirmation of bovine MsrA inhibitors. shares compounds with MsrA inh. purified bovine MsrA, absorbance read-out. inhibition, % at 15.5 µM. hit rate 41% among 2,300;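 further: coupled to thioredoxin reductase with NADPH and selenocystamine and DMSO as substrate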
A number is an active result; - = inactive; . = no result given. Unless noted, no stated cut-off is given here; in the data, active means inhibition above about 4.5%; inactive means the rest.

SMILES | MsrA inh | MsrA act | NPR2 activator | GC-A act | m5-HT2A agonist | MsrA inh confirm
NS(=O)(=O)c1ccc(O)c(N2C(=O)c3cccc4c(C(=O)O)ccc(c34)C2=O)c1 | 5.0 | - | - | - | - | -
CCC(=O)N1CCc2cc(Br)c(S(=O)(=O)NCCCN(C)Cc3ccccc3)cc21 | . | . | - | - | . | .
COc1ccccc1-c1c(C)c(C)nc(N)c1C#N | - | - | - | - | - | .
CC(C)[C@@H](CO)N(Cc1cn(Cc2ccccc2)nn1)S(=O)(=O)c1ccccc1Br | . | . | - | - | . | .
COc1cc(Cn2c3ccc(NC(=O)CC(C)C(F)(F)F)cc3c(=O)n2C)ccc1F (stereo not given) | - | - | - | - | - | .
O=C(OCCCN1CCC2(CCC(c3ccccc3)CC2)C1=O)c1ccccc1 (stereo not given) | . | . | - | - | . | .
COc1ccccc1NC=C1C(=O)OC(C)(C)OC1=O | 5.5 | - | - | - | - | -
Cc1cc(C(=O)N/N=C/c2sccc2C)no1 | - | - | - | - | - | .
O=C1c2ccc3c4c(ccc(c24)C(=O)N1c1cccc(O)c1)C(=O)N(c1cccc(O)c1)C3=O | 9.5 | - | - | - | - | 7.1
O=[N+]([O-])c1ccc(Nc2ccccc2O)c([N+](=O)[O-])c1 | 5.7 | - | - | - | - | 7.2
COc1ccc(/C=C/C(=O)NC2=NCCS2)c(OC)c1 | . | . | - | - | . | .
CN(CCO)S(=O)(=O)c1ccc2c(c1)C(=NNC(N)=O)c1cc(S(=O)(=O)N(C)CCO)ccc1-2 | 4.8 | - | - | - | - | -
CCn1c(/C=C/c2ccc(O)cc2)nc2ccccc2c1=O | 5.3 | - | - | - | - | 4.8
CCOc1cc(/C=N/N=C2/NC(=O)C(CC(=O)O)S2)ccc1OS(=O)(=O)c1ccc(C)cc1 (stereo not given) | 5.6 | - | - | - | - | -
COc1ccccc1C(=O)Nc1ccncc1 | - | - | - | - | - | .
COc1ccc(OC)c(S(=O)(=O)N2CCN(c3ccccc3)CC2)c1 | - | - | - | - | - | .
COC(=O)c1sc(S(=O)(=O)Nc2ccc(C)c(C)c2)c(C(=O)OC)c1C | 6.1 | - | - | - | - | 5.7
O=Cc1ccc(-c2cccc([N+](=O)[O-])c2)o1 | - | - | - | - | - | .
CCOc1ccc(C2C(C(N)=O)=C(C)Nc3ncnn32)cc1OC (stereo not given) | - | - | - | - | - | .
O=C(N/N=C/C=N/NC(=O)c1ccco1)c1ccco1 | 7.6 | - | - | - | - | 6.1
O=C(NCC1OCCc2ccccc21)c1ccc(NC(=O)c2ccccc2Cl)cc1 (stereo not given) | - | - | - | - | - | .
CC1(C(=O)OCC(=O)NC(=O)NCc2ccccc2)CC1(Cl)Cl (stereo not given) | - | - | - | - | - | .
CC(=O)c1ccc(OCc2cn(CC(=O)c3ccc(O)cc3)nn2)c(C)c1 | - | - | - | - | - | .
NS(=O)(=O)c1ccc(NC(=O)/C=C/c2ccco2)cc1 | - | - | - | - | - | .
NC(=O)c1ccc2nc(NC(=O)c3ccc(N)cc3)sc2c1 | 6.3 | - | - | - | - | -
SMILES | MsrA inh | MsrA act | NPR2 activator | GC-A act | m5-HT2A agonist | MsrA inh confirm
COc1ccc(/C=C(\C#N)C(=O)N2COCC2(C)C)cc1 | 5.1 | - | - | - | - | -
CN1C(=O)c2cc(NC(=O)c3ccccc3)ccc2OC[C@H]2O[C@@H](CC(=O)NCC3CC3)CC[C@@H]21 | . | . | - | - | . | .
Cc1cc2nc(-c3ccc(SCC(=O)Nc4ccc(S(=O)(=O)N5CCCC5)cc4)nc3)[nH]c2cc1C | 5.0 | - | - | - | - | -
N#C/C(=C(/O)CN1CCOCC1)c1nc2ccccc2s1 | 4.8 | - | - | - | - | -
O=C(COC(=O)CCCN1C(=O)c2cccc3cccc(c23)C1=O)Nc1ccc(Cl)cc1 | 4.8 | - | - | - | - | -
CCOc1ccc(-c2cc(C(=O)N3CCN(C)CC3)c3ccccc3n2)cc1 | - | - | - | - | - | .
CCOC(=O)CC(C)(C)/C(C)=N/Nc1ccc([N+](=O)[O-])cc1[N+](=O)[O-] | 9.8 | - | - | - | - | 13
COc1ccc(-c2nnc(SCc3cccc(F)c3)n2-c2ccccc2)cc1 | . | . | - | - | . | .
COC(=O)[C@]12C[C@H](CC(=O)N3CCC(c4ccccc4)CC3)C(=O)N(CCc3ccc(OC)c(OC)c3)C1=C[C@H](C1CCCC1)O[C@@H]2C | . | . | - | - | . | .
O=C(Nc1cccc(Br)c1)OC1CC2CC1[C@H]1CCCCN1[C@H]2Cc1ccccc1 (stereo not given in full) | . | . | - | - | . | .
CCCn1c(C)cc(/C=C(\C#N)C(=O)O)c1C | 6.8 | - | - | - | - | -
O=C(O)CCC(=O)Nc1ccc(S(=O)(=O)Nc2nccs2)cc1 | - | - | - | - | - | .
COc1ccc(C(=O)NCC(=O)N/N=C/C(C)=C/c2ccco2)cc1OC | 6.6 | - | - | - | - | -
OCc1ccccc1O[C@@H]1O[C@H](CO)[C@@H](O)[C@H](O)[C@H]1O | - | - | - | - | - | .
COc1cc2c(cc1OC)/C(=C/C(C)=O)OC2 | 6.9 | . | - | - | - | -
CSC(=Cc1ccc(C(=O)c2ccc(C)cc2)n1C)S(C)=O (stereo not given) | 5.0 | . | - | - | . | -
C=CCn1c(SCC(=O)Nc2cc(C)on2)nc2c([nH]c3ccccc32)c1=O | - | - | - | - | - | .
OC(c1ccccc1)(c1ccccc1)C1CCN(CCCOc2ccc(-c3cccnc3)cc2)CC1 | - | . | - | - | . | .
S=c1[nH]nc(C2CCCCC2)n1/N=C/c1ccccc1Cl | 15 | - | - | - | - | 12
CCN(CC)c1ccc(/C=N/NC(=O)c2ccco2)cc1 | 5.2 | - | - | - | - | -
COc1ccc(OC)c(C2C(C(=O)Nc3ccccc3OC)=C(C)Nc3nc(CCCO)nn32)c1 (stereo not given) | - | - | - | - | - | .
Cc1nc2ccccn2c1C(=O)N/N=C/c1ccc([N+](=O)[O-])o1 | 5.2 | - | - | - | - | -
NC(N)=NC1=NC(=O)/C(=C/c2ccccc2-n2cccn2)S1 | 5.3 | - | - | - | - | -
Cn1cnc2c(N/N=C/c3cccs3)ncnc21 | 5.2 | - | - | - | - | 6.9
Oc1[nH]c2ccccc2c1C=NCC1CCCO1 (stereo not given) | 6.0 | - | - | - | - | -
SMILES | MsrA inh | MsrA act | NPR2 activator | GC-A act | m5-HT2A agonist | MsrA inh confirm
O=C1C(C=NCCCn2ccnc2)=C(O)c2ccccc21 | 4.7 | - | - | - | - | -
O=C(OC12CCCN(C1)/C(=C/c1ccccc1)C2)c1ccc(F)cc1 (stereo not given) | . | . | - | - | . | .
Cc1nn(-c2ccccc2)c2sc(C(=O)NC3CCCc4ccccc43)cc12 (stereo not given) | . | . | - | - | . | .
COc1ccc(/C=C/C(=O)OCC(=O)NC2CCCCCCC2)cc1 | - | - | - | - | - | .
CC(C)CCOc1ccc(/C=N/N2C(=O)CSC2=S)cc1 | - | - | - | - | - | .
COC(=O)C1CN(Cc2cn(Cc3ccccc3)nn2)CCS(=O)(=O)N1Cc1ccccc1 (stereo not given) | . | . | - | - | . | .
